Screening results from PubChem BioAssay.
KLF5 inhibitor – KLF5 expression inhibitors, primary screen, DLD-1 cells, luminescence | DLD-1 KLF5 promoter-luciferase reporter | inhibition, % at 5 µM | 290,000 tested, 0.23% active | AID 1700, 2009;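 active means inhibition above a per-plate limit of that plate's mean compound inhibition plus 3 SD, cut at about 60% in these data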;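 further: 0% = DMSO wells and 100% = LY294002 at 200 µM; higher means less KLF5 promoter-driven luciferase light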
aSyn UTR inh – MLPCN primary screen, SNCA 5' untranslated region; alpha-synuclein 5'UTR reporter, inhibitor activity; inhibition, % (tested at 7.5 µM); 300,000 tested, 0.82% active; AID 1813, 2009; in the data active means inhibition above about 60%;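 further: H4 neuroglioblastoma cells stably carrying SNCA 5'UTR luciferase fusion; 0% = DMSO wells and 100% = positive control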
BaF3 tox – parental Ba/F3 cell viability inhibition, counter-screen for JAK2V617F inhibitor project, murine pro-B, CellTiter-Glo luminescence; CellTiter-Glo ATP luminescence; inhibition, % at 5.6 µM; 220,000 tested, 1.1% active; AID 1486, 2009;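 active means inhibition above a per-campaign cutoff, the mean inhibition of all tested compounds plus 3 SD, cut at about 27% in these data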;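 further: 0% = DMSO wells and 100% = JAK Inhibitor I control wells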
IEC-6 tox – cytotoxicity in IEC-6 intestinal epithelial cells, primary screen, cytotoxicity control for KLF5 inhibitor project, cell-based, luminescence; IEC-6 cytotoxicity, luminescence viability; inhibition, % at 5 µM; 290,000 tested, 0.78% active; in the data active means inhibition above about 22%;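 further: 0% = plate median of test compound wells and 100% = cytotoxic reference compound wells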
APP 5UTR inh – inhibitors of APP translation via 5'UTR reporter, primary screen, APP 5'UTR luciferase, SH-SY5Y cells; SH-SY5Y APP 5'UTR-luciferase reporter, luminescence; inhibition, % at 2 µM; 190,000 tested, 0.82% active; AID 1285, 2008;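 active means inhibition above a set limit, derived from the sample mean plus 3 SD, cut at about 45% in these data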
Ba/F3 V617F tox – reduced viability of JAK2V617F-dependent Ba/F3 cells, primary screen, JAK2V617F inhibitor project, cell-based, Ba/F3 EpoR-JAK2V617F, luminescence. ATP luminescence. inhibition, % at 5.6 µM. 220,000 tested, 1.1% active. AID 1446, 2008;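 active means inhibition above the campaign mean plus 3 SD over all tested compounds, cut at about 24% in these data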;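 further: cytokine-independent growth of Ba/F3 cells driven by EpoR plus mutant JAK2; 0% = DMSO-treated cells and 100% = JAK inhibitor I control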
An asterisk follows results filed as active; . = no result shown. Only some compounds are listed: those with a hit (about 2.2% of all), similar ones and a draw of the others.

SMILES	KLF5 inhibitor	aSyn UTR inh	BaF3 tox	IEC-6 tox	APP 5UTR inh	Ba/F3 V617F tox
Cc1nc2ccc(NC(=O)c3cc(S(=O)(=O)N(C)c4ccccc4)ccc3Cl)cc2s1	-29.6	-8.9	48.8*	3.9	11.2	43.4*
O=C1c2cccc3c(Cl)ccc(c23)C(=O)N1O	-1.6	10.0	5.3	21.9*	-6.4	-1.6
Cc1cnc(NC(=O)C2COc3ccccc3O2)s1 (configuration not stated)	-113.3	71.5*	2.3	-1.3	-144.1	-6.6
Cc1ccc(CC(=O)Nc2ccncc2)cc1	-12.3	-31.3	41.7*	1.6	11.3	35.7*
CC(C)NC(=O)c1ccc2c(c1)N(CC(=O)Nc1ccccc1F)C(=O)C(C)(C)O2	-43.5	18.7	.	-5.2	.	.
CC(=O)c1ccccc1OCCOCCOCCOc1ccccc1C(C)=O	-13.2	67.3*	-2.0	-9.0	-14.6	-5.0
COC(=O)[C@H](Cc1c[nH]c2ccccc12)NC(=O)NCc1ccccc1	-6.8	9.8	.	1.1	.	.
C/C(=N\NC(=O)C1COc2ccccc2O1)c1ccccn1 (configuration not stated)	-14.9	98.2*	6.0	2.4	44.9	0.4
COc1ccc(CN2CCN(CCc3ccccc3)C(CCO)C2)cc1Cn1cncn1 (configuration not stated)	-6.0	0.9	7.0	-0.7	7.0	0.9
COc1cccc(Nc2nnc(SCc3cc([N+](=O)[O-])cc4c3OCOC4)s2)c1	4.7	21.0	4.2	2.4	91.9*	3.3
O=C(OCC(=O)N1CCCC1)c1c(Cl)ccc(Cl)c1Cl	-20.6	-22.3	.	2.8	.	.
COc1ccc2nc(SCC(=O)N3CCN(c4ccccc4F)CC3)c(C#N)cc2c1	-5.1	.	1.5	0.0	12.3	-2.4
COc1cccc2sc(N(CCCN(C)C)C(=O)c3ccc(S(=O)(=O)N4CCc5ccccc5C4)cc3)nc12	-21.9	94.2*	.	-4.8	.	.
CCOc1ccc2c(c1)[N+](C)(C)C(C)(C)C=C2C	-29.7	-16.9	60.5*	5.2	21.3	54.1*
Cc1cc(N)n2ncc(-c3ccc(F)cc3)c2n1	-114.7	-104.3	0.6	9.9	-84.1	-4.5
CCn1cc(C(=O)NCc2ccco2)c(=O)c2cc(S(=O)(=O)N3CC(C)CC(C)C3)ccc21 (configuration not stated)	-4.2	81.9*	10.5	10.0	38.9	9.8
O=C(CS(=O)c1ccc(C(F)(F)F)cc1[N+](=O)[O-])Oc1ccccc1 (configuration not stated)	-18.2	16.6	47.8*	15.7	-2.9	53.1*
O=C(Nc1ccc(N2CCCC2)c(Cl)c1)c1ccc([N+](=O)[O-])cc1	-15.4	-52.9	1.9	4.3	-13.2	-2.2
C/C(Cl)=C\Cn1c(O)c(N=NC(N)=S)c2ccccc21	20.3	45.5	6.1	-6.9	11.1	5.1
CC(C)CCNC(=O)CCc1nnc(COc2ccccc2)o1	-2.6	-2.4	80.8*	-1.5	-17.0	0.1
Cc1cccc(/C=N/n2c(C)nc3ccccc3c2=O)c1	-36.3	-57.1	.	-3.0	.	.
CC1CCN(S(=O)(=O)c2ccc(NC(=O)c3ccncc3)cc2)CC1	-37.4	-1.1	.	3.0	.	.
C=CCn1c(C)c(/C=C/c2cc[n+](C)cc2)c2ccccc21	-4.7	21.9	.	7.8	.	.
COc1cc(OC)c(OC)cc1/C=N/Nc1nc2ccccc2[nH]1	-24.8	-1.7	4.8	10.3	.	2.5
CCOC(=O)CN1C(=O)CC(c2ccc([N+](=O)[O-])cc2)C1=O (configuration not stated)	-1.2	9.0	.	4.3	.	.
SMILES	KLF5 inhibitor	aSyn UTR inh	BaF3 tox	IEC-6 tox	APP 5UTR inh	Ba/F3 V617F tox
Cc1cc(C)c(S(=O)(=O)Nc2cc(SCC(=O)O)c(O)c3ccccc23)cc1C	-22.9	66.8*	11.1	8.3	5.8	0.9
C=CCn1c(C)cc(C(=O)CN2NS(=O)(=O)c3ccccc3C2=O)c1C	-87.9	-31.9	16.6	-1.7	84.6*	4.4
CCOc1ccc(N(CC(=O)N/N=C/c2ccccn2)S(=O)(=O)c2ccc(Cl)cc2)cc1	-42.5	.	.	3.5	.	.
CC(C)C(C(=O)Nc1ccc(N2CCOCC2)cc1)N1C(=O)c2ccccc2C1=O (configuration not stated)	-12.6	-1.1	60.4*	5.0	6.0	-1.9
COc1ccccc1CNC(=O)CN(C)S(=O)(=O)c1ccc(Br)s1	-6.8	-9.9	.	1.1	.	.
CCCCCCCCCC(=O)N/N=C(\C)c1cccnc1	-6.2	-18.8	-0.6	-0.1	2.1	-3.1
Cn1c(=O)c2sccc2n2c(CCCC(=O)N3CCCCC3)nnc12	-32.7	-1.5	.	2.5	.	.
O=C(Cn1ncc(Cl)c(Cl)c1=O)c1ccc(Cl)cc1	-0.4	-22.2	1.1	12.8	80.8*	17.3
Cc1ccc(/C=C/C(=O)c2cc(Br)ccc2OC(=O)c2ccco2)cc1	-35.9	-94.2	1.2	-4.0	50.6*	-4.5
O=C(O)c1cc(-c2ccccc2)on1	-11.3	-27.9	7.0	1.7	2.8	3.6
CCN(c1ccc(NC(=O)COC(=O)CCc2cc(OC)c(OC)c(OC)c2)cc1)C(C)C	-19.5	12.6	79.6*	3.4	14.5	-1.1
O=C(c1ccc(-n2ccnc2)cc1)N1CCCC(CO)(Cc2cccc(Cl)c2)C1 (configuration not stated)	-30.2	16.7	.	-0.9	.	.
Cc1cc(N/N=C/c2ccc(F)cc2)nc(-n2nc(C)cc2C)n1	-2.2	9.4	1.2	8.4	.	3.1
CNC(=O)N(C1=NCCCCC1)c1ccc(Br)cc1	-5.9	21.4	3.8	-9.5	45.0*	-2.5
C#CCOCCOCCOCCNc1nc(N2CCN(C(=O)CCCCCCCCCCNC(=O)[C@H](CO)n3cc(CCCSC)nn3)CC2)nc(N2CCN(C(=O)CCCCCCCCCCNC(=O)[C@H](CO)n3cc(CCCSC)nn3)CC2)n1	.	-9.1	.	.	.	.
COc1ccc(-c2c[n+]3c(n2-c2ccccc2)SCC3)cc1OC	5.5	15.7	76.6*	3.0	-31.2	46.2*
CCOc1ccccc1-n1c(CN2CCN(C(=O)c3ccco3)CC2)nc2ccccc2c1=O	-7.0	110.5*	-1.4	1.1	7.5	-0.6
Cn1cc(C(=O)c2ccc(Cl)cc2)cc1-c1nc2ccccc2n1C	-11.4	11.1	47.4*	1.5	.	-2.3
CN(CC(O)COc1ccc(OCC(O)CN(C)C2CCCCC2)cc1)C1CCCCC1 (configuration not stated)	-35.8	-11.3	5.6	11.4	9.0	1.1
CC(=O)N(C)c1ccc(OCC(O)Cn2c(C)nc3ccccc32)cc1 (configuration not stated)	-46.6	1.0	42.3*	3.9	4.5	29.4*
COc1ccc(OC)c(CNS(=O)(=O)c2c(C)nc3scc(C)n3c2=O)c1	-21.4	-25.2	.	-1.1	.	.
CCOc1ccc(NC(=S)Nc2ccccc2C2CC2)cc1	-35.0	-6.1	80.6*	-1.3	-5.8	0.5
CC1CCC(NC(=O)c2ccc(NC3=NC4CS(=O)(=O)CC4S3)cc2)CC1 (configuration not stated)	-49.4	-6.7	.	-2.1	.	.
CCOc1ccc(NC(=O)C2CCCN(S(C)(=O)=O)C2)cc1 (configuration not stated)	-8.6	-1.8	.	-4.8	.	.
C=CCN=C1NN=C(c2cc(C)n(CCOC)c2C)CS1	-0.3	85.8*	2.0	-4.0	-2.0	-4.5
